Screening results (PubChem BioAssay)
Sm TGR inh – inhibitors of Schistosoma mansoni thioredoxin glutathione reductase; Q962Y6; purified TGR, DTNB reduction, TNB absorbance 405 nm; Potency, µM (doses to about 114 µM), inactives show top-dose activity change, negative = inhibition, most hits filed as inhibitors; actives 3% (n = 360,000); further: potency means the concentration at half of the fitted maximal effect; on the % scale 0 is the no-effect control and ±100 the full control effect; nearly all actives have a fitted effect of over 60% in size
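First, TGR (20 nM dispensed) and NADPH were mixed with compound. Second, a 15 min room-temperature incubation followed. Third, further NADPH and then DTNB were added to start the reaction. Finally, TNB absorbance was monitored kinetically.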
NS1 function inh – inhibitors of influenza NS1 protein function | actives 0.4% (n = 270,000) | Potency, µM (titrated, usually from 46.1 µM), for inactives: at the top dose activity, positive = more growth; calls by dose curve; further: potency means the concentration at half of the fitted maximal effect; actives are rising curves; nearly all actives have a fitted effect of over 50% in size
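Growth recovery, yeast-based: influenza A NS1 expressed in S. cerevisiae causes slow growth, and suppressors are detected by OD600. The parent strain without NS1 is used as positive control.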
Pf growth 96h – P. falciparum growth inhibition at 96 hour, primary screen for plastid delayed-death inhibitors. P. falciparum luciferase reporter growth, 96 h. Potency, µM (highest dose often 28.7 µM), for inactives: top-dose activity change, negative = inhibition, hits mostly inhibitors. actives 6.9% (n = 320,000); further: potency means the concentration at half of the fitted maximal effect; on the % scale 0 is the no-effect control and ±100 the full control effect
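Erythrocytes infected with luciferase-expressing P. falciparum were dispensed at 2% hematocrit and 0.05% parasitemia (final), then incubated with compounds 96 hours at 37 C in 5% CO2. Luminescence after detection reagent addition reported growth.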
Shiga inhibitor – blocks Shiga toxin action in Vero cells; AID 2315; inhibition, % at 38.7 µM; actives 9.2% (n = 290,000); Vero cells, Shiga toxin protein synthesis inhibition reporter; in the data active means inhibition mostly above about 28%, no sharp cut-off; inactive means mostly below about 43%; further: 0% is about no effect
Pf growth 48h – P. falciparum growth inhibition at 48 hours (one generation) | P. falciparum luciferase growth in erythrocytes, 48 h | Potency, µM (titrated, usually from 28.7 µM), for inactives: at the highest dose activity change, negative = inhibition, most hits filed as inhibitors | actives 5.9% (n = 310,000); further: potency means the concentration at half of the fitted maximal effect; on the % scale 0 is the no-effect control and ±100 the full control effect
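Cell-based growth assay: transgenic P. falciparum expressing firefly luciferase, cultured in red cells within RPMI 1640 containing 0.5% w/v Albumax, 24 mM bicarbonate and gentamycin. A drop in luciferase activity indicates inhibition.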
CHX counter – affects cycloheximide protein synthesis inhibition readout, counter-screen | actives 12% (n = 300,000) | max response, % | cell reporter, cycloheximide protein synthesis inhibition counterscreen; in the data active means max response mostly above about 13%, no sharp cut-off; inactive means mostly below about 14%; further: read at 38.3 µM for the half of the compounds with a filed dose; 0% is about no effect
The depositor's hits bear a star; [ ] = remark or other dose. In the library only some 21% were active in any assay of this set; here they are far more common. Unless noted, the call rests on the fitted dose curve; in most records, active means well fitted curve in the direction sought with a large enough effect; inconclusive means small, poorly fitted or top-dose-only effect, or another doubt; inactive means no such curve, though single readings can be large; an effect the other way counts as inactive or inconclusive.

Results for CC(C)(C)SCCNC(=O)COc1ccc(Cl)cc1 ?
Sm TGR inh: -16%; NS1 function inh: -4%; Pf growth 96h: inconclusive; Shiga inhibitor: -6; Pf growth 48h: 6%; CHX counter: 11*

How did Cc1ccc(NC(=O)/C=C/c2ccc(Cl)cc2)nc1 do in these assays?
NS1 function inh: -4%; Pf growth 96h: 24%; Shiga inhibitor: 50*; Pf growth 48h: 60%; CHX counter: 22*

Results for CCCCCCOc1ccc(N2C(=O)CC(SCCN)C2=O)cc1 (centres undefined) ?
Sm TGR inh: -35%; NS1 function inh: 12%; Pf growth 96h: 65%; Shiga inhibitor: 26; Pf growth 48h: 30%; CHX counter: 12*

What do the screens show for `Cc1[nH]c2ccccc2c1C(=O)C(=O)NC1CC1`?
Sm TGR inh: -13%; NS1 function inh: 16%; Pf growth 96h: inconclusive; Shiga inhibitor: 94*; Pf growth 48h: 49%; CHX counter: 48*

How did Cc1cc2c(c(/C=C/C(=O)c3ccccc3)c1)OC1(C=C2)Oc2ccccc2C(=O)N1C (centres undefined) do in these assays?
Sm TGR inh: -5%; Pf growth 96h: inconclusive; Shiga inhibitor: -5; Pf growth 48h: inconclusive; CHX counter: 9

What do the screens show for `O=C(NC1CCC(CC2CCC(NC(=O)C(Cl)Cl)CC2)CC1)C(Cl)Cl` (centres undefined)?
Sm TGR inh: -2%; NS1 function inh: 6%; Pf growth 96h: -2%; Pf growth 48h: 29%; CHX counter: -1

What do the screens show for `N#Cc1ccc(CO/N=C/c2ccccc2)cc1`?
Sm TGR inh: 11%; Pf growth 96h: 67%; Shiga inhibitor: 76*; Pf growth 48h: 231%; CHX counter: 41*

What do the screens show for `N/C(CN1CCCC1=O)=N\OC(=O)c1ccccc1Cl`?
Sm TGR inh: 10%; NS1 function inh: -8%; Pf growth 96h: inconclusive; Shiga inhibitor: 16; Pf growth 48h: 60%; CHX counter: 26*

What do the screens show for `CSc1cccc(NC(=S)NC(=O)CCc2ccccc2)c1`?
Sm TGR inh: inconclusive; NS1 function inh: -10%; Pf growth 96h: 67%; Shiga inhibitor: 22; Pf growth 48h: -1%; CHX counter: 23*

Results for CC(C)c1ccc(Nc2c(-c3ccc(N(C)C)cc3)nc3cnccn23)cc1 ?
Sm TGR inh: -5%

Results for CCn1cc(C(=O)N2CCN(c3cccc(Cl)c3)CC2)c(=O)c2cc(S(=O)(=O)N3CCCCC3)ccc21 ?
Sm TGR inh: 0%

What do the screens show for `COCCCNc1ncnc2c1cnn2-c1ccc(F)cc1`?
Sm TGR inh: 2%

Results for COc1cccc2cc(CC(=O)c3ccc(C)c(C)c3)c(=O)oc12 ?
Sm TGR inh: 6%; NS1 function inh: -4%; Pf growth 96h: inconclusive; Shiga inhibitor: -7; Pf growth 48h: 11%; CHX counter: 11

What do the screens show for `CCC(=O)c1ccc(OCC(=O)NCC2(N3CCCCC3)CCCCC2)cc1`?
Sm TGR inh: 60%; Pf growth 96h: 4.7µM*; Shiga inhibitor: 6; Pf growth 48h: -8%; CHX counter: -5

How did Cn1cncc1C#Cc1c(C=O)n(C)c2ccccc12 do in these assays?
Sm TGR inh: -31%; Pf growth 96h: inconclusive; Pf growth 48h: 12µM*

Results for Cc1ncc(CO)c(/C=N/NC(=S)Nc2ccc(F)cc2)c1O ?
Sm TGR inh: -22%; NS1 function inh: 11%; Pf growth 96h: 13µM*; Shiga inhibitor: 11; Pf growth 48h: -102%; CHX counter: -1

How did CC(=O)N=c1c(C#N)cc2c(=O)n3cccc(C)c3nc2n1Cc1ccco1 do in these assays?
Sm TGR inh: 28µM*; NS1 function inh: 4%; Pf growth 96h: inconclusive; Shiga inhibitor: -4; Pf growth 48h: 0%; CHX counter: -2

Results for CN1CCN(c2ncnc3scc(-c4ccccc4Cl)c23)CC1 ?
Sm TGR inh: -15%; NS1 function inh: 11%; Pf growth 96h: 5.9µM*; Shiga inhibitor: -16; Pf growth 48h: inconclusive; CHX counter: -6

What do the screens show for `COc1ccccc1CN(C)CC(=O)Nc1ccccc1-c1ccccc1`?
Sm TGR inh: 23%; Pf growth 96h: inconclusive; Shiga inhibitor: 2; Pf growth 48h: inconclusive; CHX counter: 15*

How did CCOC(=O)C1CCCN(C(=O)c2ccc3c(=O)n(Cc4ccccc4OC)c(=S)[nH]c3c2)C1 (centres undefined) do in these assays?
Sm TGR inh: -11%; NS1 function inh: -9%; Pf growth 96h: -23%; Shiga inhibitor: -10; Pf growth 48h: inconclusive; CHX counter: -3

How did CCn1c(C)c(C(C)=O)c(N2CCN(C(=O)c3ccco3)CC2)nc1=S do in these assays?
Sm TGR inh: inconclusive; NS1 function inh: inconclusive; Shiga inhibitor: 5; Pf growth 48h: 6%; CHX counter: -1

How did O=C(CCc1ccccc1)Nc1cccnc1 do in these assays?
Sm TGR inh: 0%; NS1 function inh: 1%; Pf growth 96h: 49%; Shiga inhibitor: 104*; Pf growth 48h: -2%[0.00184 µM]; CHX counter: 13*

How did CN(c1ccc(F)cc1)S(=O)(=O)c1ccc(Cl)c(C(=O)NCC(c2ccco2)N2CCCCC2)c1 (centres undefined) do in these assays?
Sm TGR inh: -9%; Pf growth 96h: inconclusive; Pf growth 48h: inconclusive

What do the screens show for `O=C(COc1ccccc1)NCC(=O)N/N=C/c1ccc(Br)cc1`?
Sm TGR inh: 7%; NS1 function inh: 18%; Pf growth 96h: 0%; Shiga inhibitor: -6; Pf growth 48h: 28%; CHX counter: 5

Results for CCOc1ccc(NC(=O)c2nn(C)c3c2CS(=O)(=O)c2ccccc2-3)cc1 ?
Sm TGR inh: -1%

Results for COc1ccc(N2CCN(C(=O)CSc3nnc(NC(=O)C4CCC4)s3)CC2)cc1 ?
Sm TGR inh: 0%; NS1 function inh: 2%; Pf growth 96h: -23%; Shiga inhibitor: -1; Pf growth 48h: 0%; CHX counter: 0

What do the screens show for `CNC(=O)c1[nH]cnc1C(=O)Nc1ccccc1`?
Sm TGR inh: -6%; Pf growth 96h: 41%; Pf growth 48h: 33%

Results for Cc1ccc(C2=Nc3ccccc3N(C(=O)c3ccccc3)C(C)C2)cc1 (centres undefined) ?
Sm TGR inh: -4%; NS1 function inh: -31%; Pf growth 96h: 12µM*; Shiga inhibitor: -6; Pf growth 48h: inconclusive; CHX counter: -1
